mHTT-CaM PPI inh – inhibitors of human mutant huntingtin-calmodulin interaction; hit rate 3.6% among 190,000; P42858; inhibition, % at 15 µM; AlphaScreen His-mHTT/GST-CaM binding, luminescence;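 also: 0% = both proteins with DMSO and 100% = one protein alone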
Pf apPOL block – Pf-apPOL DNA polymerase inhibition; Recombinant Pf-apPOL, molecular beacon fluorescence, 1.5 h; inhibition, % at 10 µM; hit rate 0.25% among 210,000; AID 1794808
* = called active by the depositor; · = not tested or not shown; + = active, no number; ! = a repeat was not active. Shown is part of a subset that was picked to be rich in hits. Rule as the data show it: active = inhibition above about 50%; inactive = the rest.

SMILES | mHTT-CaM PPI inh | Pf apPOL block
COc1ccc(C2CC(c3ccc(F)cc3)=NN2C(=O)CN2CCCCC2)cc1 (configuration not stated) | 28 | -4
CC1(C)CC(=O)C2=C(C1)OC(N)=C(C#N)C2c1ccc(-c2ccccc2)cc1 (configuration not stated) | -8 | 1
CCC(=O)Nc1cccc(-c2noc(C3CCCN(C(=O)c4ccccn4)C3)n2)c1 (configuration not stated) | -2 | -3
COc1ccc(CC(=O)Nc2c3c(nn2-c2ccc(C)cc2)CS(=O)C3)cc1 (configuration not stated) | 4 | -2
CC(CCC(=O)N=Nc1c(O)[nH]c2ccc(Br)cc12)C1CCC2C3C(O)CC4CC(O)CCC4(C)C3CCC12C (configuration not stated) | 63* | -5
O=C(NC(Nc1ccccc1Cl)C(Cl)(Cl)Cl)c1cccc([N+](=O)[O-])c1 (configuration not stated) | 74* | -4
CC(=O)N1CCc2sc(C(=O)N3CCN(c4cc(C)ccc4C)CC3)cc2C1 | 65* | 1
Cc1sc(-c2ccn[nH]2)cc1NC(=O)c1cccc(N(C)C)c1 | 87* | -2
CN(C)C(=O)c1cc2c(s1)CCC(C(=O)NCc1ccccc1F)C2 (configuration not stated) | -1 | -3
O=C(Nc1ccc(N2CCCCS2(=O)=O)cc1)C1CCCCC1 | -3 | 1
COc1cccc(C2=CC(c3cccc(OC)c3OC)n3c(nc4ccccc43)N2)c1 (configuration not stated) | 19 | -7
CC(=O)N1CCc2cc(S(=O)(=O)Nc3ccc(C)cn3)ccc21 | -2 | -3
COc1ccc(OC)c(NC(=O)c2ccc(Cl)cc2)c1 | -6 | -3
CN(C)CCCN(C(=O)Cc1ccccc1)c1nc2ccc(Br)cc2s1 | 100* | -6
Cc1ccc(-c2nc(C)c(C(=O)N3CCC(CC(=O)NC4CCCC4)CC3)s2)cc1 | -6 | 2
COCCN(CCOC)Cc1c(O)cc(C)c2c1OC(=Cc1ccncc1)C2=O | 13 | -8
O=C(NC1CCCCC1)c1ccccc1NS(=O)(=O)c1ccccc1[N+](=O)[O-] | -5 | -3
O=C(Nc1ccc(F)cc1F)c1ccc(N2C(=O)c3ccccc3C2=O)cc1 | 2 | -2
COc1cccc(CN2CCC3(CC2)N=C(c2ccccc2)C(=O)N3)c1 | 58* | 1
Cc1nc2c(C(=O)NCc3ccccc3)cnn2c(C)c1Cc1cccc(Br)c1 | 66* | -6
Cc1cccc(NC2=C(N3CCOCC3)C(=O)c3ccccc3C2=O)c1 | 29 | -3
COc1ccc(-n2nc3c(c2NC(=O)C2CCCC2)CS(=O)(=O)C3)cc1 | 4 | 4
COc1ccc(CNC(=O)c2cc3n(n2)CCCN(Cc2ccc(F)cc2)C3=O)cc1 | 10 | -2
Cc1nc(Nc2ccc(O)cc2)nc(Nc2ccc(O)cc2)c1[N+](=O)[O-] | 57* | 0
N=c1c(C(N)=O)cc2c(=O)n3ccccc3nc2n1CC1CCCO1 (configuration not stated) | 10 | 0
SMILES | mHTT-CaM PPI inh | Pf apPOL block
COc1cc(OC)c2ccc(=O)oc2c1C(CCN1CCOCC1)c1ccc2c(c1)OCO2 (configuration not stated) | 41 | -9
CN(CC(=O)Nc1ccc(Cl)cc1)S(=O)(=O)c1ccc2[nH]c3c(c2c1)CCCC3 | 66* | 1
CCC(=O)N1CCc2cc(OC)c(OC)cc2C1COc1ccc(OC)cc1 (configuration not stated) | 2 | 2
CC1=C(C(=O)Nc2ccccn2)C(c2ccccc2)C2=C(CC(C)(C)CC2=O)N1 (configuration not stated) | 3 | -2
Cc1cc(Cl)ccc1N(CC(=O)Nc1ccc(F)cc1)S(C)(=O)=O | -2 | -5
CCN(CCCNC(=O)c1ccc2c(c1)NC(=O)C1CCCN21)Cc1ccccc1 (configuration not stated) | 19 | 50*
COc1cccc(C2C3=C(NCCN=C3c3ccc(Cl)cc3)C(=O)N2c2ccccc2)c1 (configuration not stated) | 7 | 5
O=C1C(c2cccnc2)N(Cc2ccccc2F)C(=O)CN1c1ccccc1 (configuration not stated) | 3 | -1
Cn1nc(C(=O)N2CCc3c(nc4cc(-c5ccccc5)[nH]n4c3=O)C2)c2ccccc21 | 61* | 3
CCn1cc2c3c(cccc31)CN(C(=O)Nc1ccccc1OC)CC2 | 29 | -1
O=C(c1ccco1)N1CCCC(c2ccnc(Nc3ccccc3F)n2)C1 (configuration not stated) | 56* | 1
CCOC(=O)CCC(=O)N1CCN(c2ncnc3c2nnn3Cc2ccccc2)CC1 | -1 | 1
Oc1ccc2ccccc2c1Sc1c(O)ccc2ccccc12 | 59* | ·
O=C(Nc1ncccc1O)c1c(O)c2cccc3c2n(c1=O)CC3 | 52* | -5
COc1ccc(OC)c(NC(=O)CCN2CCCC2)c1 | 5 | -1
Cc1cccc2oc(-c3cc(N=Cc4cccc([N+](=O)[O-])c4)ccc3O)nc12 | 2 | -2
O=C(Cc1nnc(-c2ccc3ncccc3c2)o1)Nc1ccccc1Cl | 24 | 4
O=C(Nc1nc(-c2ccco2)cs1)c1ccc(-n2cccn2)nn1 | 56* | 30
Cc1ccc2ccc3ccc(C)nc3c2n1 | 1 | ·
CCC(C)NC(=O)c1c[nH]n2c(=O)c(Cc3ccccc3Cl)c(C)nc12 (configuration not stated) | 59* | -4
CS(=O)(=O)c1ccccc1C(=O)N1CCN(Cc2nnnn2-c2ccccc2)CC1 | -5 | -8
Cc1cc(C)c(S(=O)(=O)NCCC2CCN(C(=O)c3ccccc3)CC2)cc1C | 64* | -2
O=C(Nc1cccc(F)c1)c1ccc(N2CCC(NCc3cc(Cl)ccc3O)C2)nc1 (configuration not stated) | 70* | -4
Cc1ccc(S(=O)(=O)N=C2C=C(C(C)C)C(=O)C(C(C)C)=C2)cc1 | -4 | 1
COc1cccc(/C=C2/C(=O)N(c3ccccc3)N=C2C)c1OC | 21 | -2
SMILES | mHTT-CaM PPI inh | Pf apPOL block
Cc1cc(NC(=O)c2cccc([N+](=O)[O-])c2)no1 | -6 | -3
Cc1ccc2oc(-c3cccc(NC(=O)C4CCC4)c3)nc2c1 | -12 | 1
COc1ccc(C=C2SC(=S)N(C(C(=O)O)C(C)C)C2=O)cc1 (configuration not stated) | 3 | -55
N#CC(C#N)=C(SCc1c(F)cccc1Cl)SCc1c(F)cccc1Cl | · | 72*!
OC(C#CC12CC3CC(CC(C3)C1)C2)c1cccnc1 (configuration not stated) | 43 | -1
CC(=Cc1ccccc1)C=C1SC(=S)N(C(Cc2ccccc2)C(=O)O)C1=O (configuration not stated) | 85* | -135
COc1ccc(S(=O)(=O)N2CCC(c3nc4ccncc4n3CC(C)C)C2)cc1Cl (configuration not stated) | 7 | -5
CC(=O)C1=C(C)NC(SCC(N)=O)=C(C#N)C1c1cccc([N+](=O)[O-])c1 (configuration not stated) | 0 | -3
COc1ccc(N2CC(c3noc(C4CCCC4)n3)CC2=O)cc1 (configuration not stated) | 4 | 2
CCOc1ccccc1NC(=O)c1c(NCc2ccccn2)sc2c1CCC(C)C2 (configuration not stated) | 20 | -17
C=CCOc1ccc(C(=O)Nc2ccccn2)cc1 | -7 | -5
COc1ccc(C)cc1-n1cnc2cc(C(=O)NCC(OC)OC)ccc21 | 5 | -2
CSCCC(C)(O)CNC(=O)C=Cc1ccccc1Cl (configuration not stated) | -4 | -5
O=C1c2ccccc2-c2onc3c(Br)cc(O)c1c23 | 58* | -3
Cc1ccccc1NC(=O)c1ccc(F)c(S(=O)(=O)NCc2cccs2)c1 | 1 | -7
Cc1ccc(OC(=O)OCC(C)C)c(Br)c1 | -18 | 4
S=c1[nH]nc(-c2ccccn2)n1/N=C/c1cccnc1 | + | ·

Source: PubChem
